Measured values published in PMC7862700, “An all-to-all approach to the identification of sequence-specific readers for epigenetic DNA modifications on cytosine”.

Columns and labels:
Test in all cases: DAPPL (digital affinity profiling via proximity ligation, sequencing); 10 mM Tris-HCl pH 7.5, 50 mM NaCl, 1 mM DTT, 4% glycerol, room temperature, 30 min; GST-TFs on glutathione beads, 16-mer random dsDNA library, 0.1% formaldehyde crosslink after washing; high values mean tight binding
Conditions in all cases: protein: recombinant; tags: N-terminal GST; dsDNA, one strand shown
FLI1 = molecular target: T1, FLI1 (Homo sapiens, UniProt Q01543 1-452)
T1 sequence: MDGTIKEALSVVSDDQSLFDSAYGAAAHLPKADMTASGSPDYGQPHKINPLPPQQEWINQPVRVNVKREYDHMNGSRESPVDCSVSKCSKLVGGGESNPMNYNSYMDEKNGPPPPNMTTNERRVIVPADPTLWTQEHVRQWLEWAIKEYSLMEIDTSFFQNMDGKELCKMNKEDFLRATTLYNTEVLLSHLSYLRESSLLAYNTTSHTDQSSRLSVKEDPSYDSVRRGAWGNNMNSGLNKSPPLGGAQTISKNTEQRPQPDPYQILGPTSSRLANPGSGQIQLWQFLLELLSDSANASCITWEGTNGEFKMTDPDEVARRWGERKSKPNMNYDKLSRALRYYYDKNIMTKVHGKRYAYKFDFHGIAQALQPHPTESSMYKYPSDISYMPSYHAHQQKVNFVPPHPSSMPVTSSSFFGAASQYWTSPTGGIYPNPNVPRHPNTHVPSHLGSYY
In short: (§1)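 Binding signal is defined as a hexamer's read frequency for one factor over its frequency for the tag-only sample. To obtain reads, GST-fused human transcription factors were expressed in yeast, captured on glutathione beads, barcoded with DNA and pooled with that sample. Pools met 200 nmole of a 16-mer random double-stranded DNA library in Tris/NaCl/DTT/glycerol buffer for 30 min at room temperature before washing, 0.1% formaldehyde crosslinking, proximity ligation (BsaI/T4 ligase, 1 h, 37 °C), PCR and Illumina NextSeq500 sequencing.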

ELK1 = molecular target: T2, ELK1 (Homo sapiens, UniProt P19419 1-428)
T2 sequence: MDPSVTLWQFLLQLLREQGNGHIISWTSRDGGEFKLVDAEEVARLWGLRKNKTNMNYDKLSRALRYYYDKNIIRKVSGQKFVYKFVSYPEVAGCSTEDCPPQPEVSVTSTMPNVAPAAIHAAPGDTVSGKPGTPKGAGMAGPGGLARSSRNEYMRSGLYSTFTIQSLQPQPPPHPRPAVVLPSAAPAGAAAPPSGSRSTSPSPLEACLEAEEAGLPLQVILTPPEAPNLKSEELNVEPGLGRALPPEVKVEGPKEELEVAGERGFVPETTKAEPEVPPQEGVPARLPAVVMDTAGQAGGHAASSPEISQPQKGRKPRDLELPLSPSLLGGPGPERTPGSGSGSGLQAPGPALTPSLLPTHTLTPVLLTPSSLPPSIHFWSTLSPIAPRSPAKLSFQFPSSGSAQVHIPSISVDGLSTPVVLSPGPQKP
In short: as §1

GABPA = molecular target: T3, GABPA (Homo sapiens, UniProt Q06546 1-454)
T3 sequence: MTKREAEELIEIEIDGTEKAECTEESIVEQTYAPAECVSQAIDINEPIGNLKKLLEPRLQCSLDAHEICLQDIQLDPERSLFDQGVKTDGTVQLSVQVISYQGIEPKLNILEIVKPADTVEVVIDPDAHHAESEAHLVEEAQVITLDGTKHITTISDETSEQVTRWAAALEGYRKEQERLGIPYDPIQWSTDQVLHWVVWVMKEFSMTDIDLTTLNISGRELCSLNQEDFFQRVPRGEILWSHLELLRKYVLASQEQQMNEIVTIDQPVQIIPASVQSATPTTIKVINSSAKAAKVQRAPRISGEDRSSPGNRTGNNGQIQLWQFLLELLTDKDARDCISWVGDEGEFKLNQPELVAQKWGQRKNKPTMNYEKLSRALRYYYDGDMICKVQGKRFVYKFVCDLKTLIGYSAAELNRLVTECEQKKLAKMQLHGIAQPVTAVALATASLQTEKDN
In short: as §1

ERG = molecular target: T4, ERG (Homo sapiens, UniProt P11308 1-479)
T4 sequence: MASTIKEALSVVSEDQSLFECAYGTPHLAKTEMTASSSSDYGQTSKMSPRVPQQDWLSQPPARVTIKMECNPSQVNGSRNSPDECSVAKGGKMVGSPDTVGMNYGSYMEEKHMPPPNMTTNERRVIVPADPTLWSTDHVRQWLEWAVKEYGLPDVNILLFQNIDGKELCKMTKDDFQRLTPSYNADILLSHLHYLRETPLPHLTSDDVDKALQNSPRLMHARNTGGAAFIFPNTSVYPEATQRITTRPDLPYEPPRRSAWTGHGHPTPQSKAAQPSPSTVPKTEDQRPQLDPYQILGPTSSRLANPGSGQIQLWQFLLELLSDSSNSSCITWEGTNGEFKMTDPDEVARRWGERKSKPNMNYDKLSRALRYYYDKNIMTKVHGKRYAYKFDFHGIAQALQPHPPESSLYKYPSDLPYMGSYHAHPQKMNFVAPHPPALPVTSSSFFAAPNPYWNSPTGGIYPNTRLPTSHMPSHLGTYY
In short: as §1

ELF1 = ELF1 (Homo sapiens, UniProt P32519 1-619)
In short: as §1

SPI1 = SPI1 (Homo sapiens, UniProt P17947 1-270)
In short: as §1

SPIB = SPIB (Homo sapiens, UniProt Q01892 1-262)
In short: as §1

ELK3 = molecular target: T5, ELK3 (Homo sapiens, UniProt P41970 1-407)
T5 sequence: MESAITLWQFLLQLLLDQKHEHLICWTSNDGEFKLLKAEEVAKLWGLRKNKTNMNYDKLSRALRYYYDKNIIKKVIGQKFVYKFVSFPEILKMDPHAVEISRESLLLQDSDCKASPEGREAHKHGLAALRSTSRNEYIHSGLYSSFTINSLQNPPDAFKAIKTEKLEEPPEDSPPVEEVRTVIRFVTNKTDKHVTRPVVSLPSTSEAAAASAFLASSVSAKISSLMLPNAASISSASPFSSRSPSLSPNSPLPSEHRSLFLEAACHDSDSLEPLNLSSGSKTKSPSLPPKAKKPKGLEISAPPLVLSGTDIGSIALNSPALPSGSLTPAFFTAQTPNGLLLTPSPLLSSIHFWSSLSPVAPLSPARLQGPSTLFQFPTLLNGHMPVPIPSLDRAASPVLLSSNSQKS
In short: as §1

FEV = molecular target: T6, FEV (Homo sapiens, UniProt Q99581 1-238)
T6 sequence: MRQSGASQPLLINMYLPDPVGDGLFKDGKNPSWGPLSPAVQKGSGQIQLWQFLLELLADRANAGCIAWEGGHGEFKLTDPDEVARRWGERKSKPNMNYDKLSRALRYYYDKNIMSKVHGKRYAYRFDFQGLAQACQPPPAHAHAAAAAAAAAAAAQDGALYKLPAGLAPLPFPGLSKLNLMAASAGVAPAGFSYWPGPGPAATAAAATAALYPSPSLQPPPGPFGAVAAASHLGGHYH
In short: as §1

ETV5 = ETV5 (Homo sapiens, UniProt P41161 1-510)
In short: as §1

SPIC = molecular target: T7, SPIC (Homo sapiens, UniProt Q8N5J4 1-248)
T7 sequence: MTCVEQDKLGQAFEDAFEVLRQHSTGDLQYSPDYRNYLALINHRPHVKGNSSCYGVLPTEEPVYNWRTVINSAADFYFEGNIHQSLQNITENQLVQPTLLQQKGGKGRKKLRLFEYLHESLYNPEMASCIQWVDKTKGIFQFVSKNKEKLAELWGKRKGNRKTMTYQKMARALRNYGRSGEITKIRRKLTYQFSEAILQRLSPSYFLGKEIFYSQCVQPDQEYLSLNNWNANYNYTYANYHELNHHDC
In short: as §1

ELF4 = ELF4 (Homo sapiens, UniProt Q99607 1-663)
In short: as §1

ELK4 = molecular target: T8, ELK4 (Homo sapiens, UniProt P28324-2 1-405)
T8 sequence: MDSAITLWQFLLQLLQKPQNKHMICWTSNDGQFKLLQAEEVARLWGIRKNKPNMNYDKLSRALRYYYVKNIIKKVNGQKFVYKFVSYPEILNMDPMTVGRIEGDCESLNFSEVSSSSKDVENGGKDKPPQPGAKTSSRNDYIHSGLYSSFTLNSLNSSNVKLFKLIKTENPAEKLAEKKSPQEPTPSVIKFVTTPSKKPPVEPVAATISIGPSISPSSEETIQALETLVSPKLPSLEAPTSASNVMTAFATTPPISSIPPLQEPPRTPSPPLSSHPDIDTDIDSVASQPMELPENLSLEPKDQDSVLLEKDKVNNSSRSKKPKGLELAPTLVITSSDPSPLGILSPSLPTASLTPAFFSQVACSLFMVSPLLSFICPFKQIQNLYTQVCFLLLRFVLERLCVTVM
In short: as §1

ETV2 = molecular target: T9, ETV2 (Homo sapiens, UniProt O00321 1-342)
T9 sequence: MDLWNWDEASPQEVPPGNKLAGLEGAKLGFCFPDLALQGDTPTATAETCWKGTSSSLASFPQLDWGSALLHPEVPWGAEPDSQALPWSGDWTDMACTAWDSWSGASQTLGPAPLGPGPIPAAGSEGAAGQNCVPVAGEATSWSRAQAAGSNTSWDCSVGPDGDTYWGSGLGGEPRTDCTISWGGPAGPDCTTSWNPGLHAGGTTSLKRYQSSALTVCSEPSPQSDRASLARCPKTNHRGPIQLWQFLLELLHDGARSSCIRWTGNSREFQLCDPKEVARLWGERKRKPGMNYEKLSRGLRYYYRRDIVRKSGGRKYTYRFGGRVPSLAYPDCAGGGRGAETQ
In short: as §1

EHF = molecular target: T10, EHF (Homo sapiens, UniProt Q9NZC4 1-300)
T10 sequence: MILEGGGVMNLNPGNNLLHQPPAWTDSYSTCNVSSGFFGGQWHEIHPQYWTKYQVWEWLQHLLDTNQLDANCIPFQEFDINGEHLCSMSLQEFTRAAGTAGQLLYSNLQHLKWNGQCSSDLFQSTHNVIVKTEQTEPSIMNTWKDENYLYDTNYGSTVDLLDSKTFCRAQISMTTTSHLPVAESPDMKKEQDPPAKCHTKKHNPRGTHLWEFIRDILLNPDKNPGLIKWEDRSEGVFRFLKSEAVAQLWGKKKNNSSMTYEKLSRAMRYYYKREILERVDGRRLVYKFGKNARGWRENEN
In short: as §1

ELF3 = molecular target: T11, ELF3 (Homo sapiens, UniProt P78545 1-371)
T11 sequence: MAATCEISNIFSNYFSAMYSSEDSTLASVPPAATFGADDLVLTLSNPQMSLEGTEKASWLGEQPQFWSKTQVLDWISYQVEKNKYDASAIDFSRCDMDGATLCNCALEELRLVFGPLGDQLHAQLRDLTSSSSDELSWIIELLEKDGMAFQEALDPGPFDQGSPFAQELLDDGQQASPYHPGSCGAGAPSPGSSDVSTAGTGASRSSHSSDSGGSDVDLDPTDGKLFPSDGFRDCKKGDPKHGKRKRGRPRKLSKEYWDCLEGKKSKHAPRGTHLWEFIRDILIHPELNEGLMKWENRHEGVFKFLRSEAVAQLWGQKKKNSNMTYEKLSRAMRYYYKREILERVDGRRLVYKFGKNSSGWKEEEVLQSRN
In short: as §1

ETV1 = ETV1 (Homo sapiens, UniProt P50549 1-477)
In short: as §1

Chain of ELF4 (Q99607 whole entry): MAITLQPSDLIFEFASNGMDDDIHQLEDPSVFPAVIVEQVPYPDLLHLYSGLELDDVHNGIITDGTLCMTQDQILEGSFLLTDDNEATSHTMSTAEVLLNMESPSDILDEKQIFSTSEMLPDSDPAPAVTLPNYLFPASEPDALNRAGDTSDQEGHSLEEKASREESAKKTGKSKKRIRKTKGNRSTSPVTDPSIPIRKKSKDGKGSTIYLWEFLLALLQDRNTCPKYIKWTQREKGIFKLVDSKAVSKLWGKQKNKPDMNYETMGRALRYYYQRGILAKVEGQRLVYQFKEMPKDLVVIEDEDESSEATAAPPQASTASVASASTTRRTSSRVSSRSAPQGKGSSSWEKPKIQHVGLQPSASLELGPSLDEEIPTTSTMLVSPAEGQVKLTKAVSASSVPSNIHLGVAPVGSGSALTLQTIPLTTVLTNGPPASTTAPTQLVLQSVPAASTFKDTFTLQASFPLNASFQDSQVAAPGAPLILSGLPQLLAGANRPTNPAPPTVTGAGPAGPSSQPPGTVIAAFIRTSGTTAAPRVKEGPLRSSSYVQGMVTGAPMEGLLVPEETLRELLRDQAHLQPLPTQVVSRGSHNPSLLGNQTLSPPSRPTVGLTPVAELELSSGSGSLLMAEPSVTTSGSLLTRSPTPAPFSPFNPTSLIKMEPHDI
Chain of ELF1 (P32519 whole entry): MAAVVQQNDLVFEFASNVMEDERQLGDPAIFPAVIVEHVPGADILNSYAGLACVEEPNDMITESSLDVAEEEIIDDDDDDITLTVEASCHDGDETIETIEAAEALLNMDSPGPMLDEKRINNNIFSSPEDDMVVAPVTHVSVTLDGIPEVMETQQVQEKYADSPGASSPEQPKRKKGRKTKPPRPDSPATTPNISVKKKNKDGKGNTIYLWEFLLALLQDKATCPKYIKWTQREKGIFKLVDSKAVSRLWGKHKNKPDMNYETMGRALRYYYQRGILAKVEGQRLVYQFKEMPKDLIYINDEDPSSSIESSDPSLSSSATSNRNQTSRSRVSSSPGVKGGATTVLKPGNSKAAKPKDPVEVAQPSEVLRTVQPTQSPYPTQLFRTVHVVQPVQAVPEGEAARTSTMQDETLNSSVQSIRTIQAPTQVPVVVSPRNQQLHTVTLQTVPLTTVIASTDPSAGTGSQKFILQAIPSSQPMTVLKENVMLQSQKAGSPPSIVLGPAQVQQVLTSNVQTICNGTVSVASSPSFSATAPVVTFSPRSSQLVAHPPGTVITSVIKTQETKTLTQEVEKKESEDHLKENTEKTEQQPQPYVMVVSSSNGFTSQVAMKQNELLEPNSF
Chain of SPIB (Q01892 whole entry): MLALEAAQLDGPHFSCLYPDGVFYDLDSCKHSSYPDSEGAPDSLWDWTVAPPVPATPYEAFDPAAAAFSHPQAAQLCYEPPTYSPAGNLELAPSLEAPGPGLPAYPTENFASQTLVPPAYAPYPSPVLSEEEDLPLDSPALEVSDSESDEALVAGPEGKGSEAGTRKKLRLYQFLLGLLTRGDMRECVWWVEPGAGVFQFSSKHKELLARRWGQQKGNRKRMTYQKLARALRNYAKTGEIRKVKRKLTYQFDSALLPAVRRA
Chain of ETV5 (P41161 whole entry): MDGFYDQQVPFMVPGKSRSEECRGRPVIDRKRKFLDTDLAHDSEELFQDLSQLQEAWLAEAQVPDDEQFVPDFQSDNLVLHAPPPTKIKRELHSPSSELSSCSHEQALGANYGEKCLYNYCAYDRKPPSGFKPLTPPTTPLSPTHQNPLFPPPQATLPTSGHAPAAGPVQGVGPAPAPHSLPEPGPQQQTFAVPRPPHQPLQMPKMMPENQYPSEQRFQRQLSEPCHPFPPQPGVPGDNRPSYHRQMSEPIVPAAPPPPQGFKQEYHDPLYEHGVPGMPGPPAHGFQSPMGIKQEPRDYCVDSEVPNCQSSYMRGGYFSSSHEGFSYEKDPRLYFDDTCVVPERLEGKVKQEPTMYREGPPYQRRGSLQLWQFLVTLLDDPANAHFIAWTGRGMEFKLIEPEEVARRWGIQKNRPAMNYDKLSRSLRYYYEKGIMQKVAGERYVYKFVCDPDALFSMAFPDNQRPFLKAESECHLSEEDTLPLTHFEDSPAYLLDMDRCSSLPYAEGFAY
Chain of ETV1 (P50549 whole entry): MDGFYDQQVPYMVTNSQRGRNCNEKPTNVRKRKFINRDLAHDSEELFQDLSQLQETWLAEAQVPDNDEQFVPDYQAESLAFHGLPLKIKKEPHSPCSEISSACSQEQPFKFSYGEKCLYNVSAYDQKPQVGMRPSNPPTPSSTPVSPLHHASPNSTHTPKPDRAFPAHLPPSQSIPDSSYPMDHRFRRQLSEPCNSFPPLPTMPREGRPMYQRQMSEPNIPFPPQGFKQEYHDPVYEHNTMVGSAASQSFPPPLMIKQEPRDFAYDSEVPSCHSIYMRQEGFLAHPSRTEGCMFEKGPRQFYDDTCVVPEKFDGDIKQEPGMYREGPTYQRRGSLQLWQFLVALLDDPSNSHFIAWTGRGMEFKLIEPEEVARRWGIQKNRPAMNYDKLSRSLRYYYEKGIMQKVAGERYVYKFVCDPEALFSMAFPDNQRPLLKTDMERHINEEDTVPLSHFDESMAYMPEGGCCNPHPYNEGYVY

Sequence | binding signal (FLI1) | binding signal (ELK1) | binding signal (GABPA) | binding signal (ERG) | binding signal (ELF1) | binding signal (SPI1) | binding signal (SPIB) | binding signal (ELK3) | binding signal (FEV) | binding signal (ETV5) | binding signal (SPIC) | binding signal (ELF4) | binding signal (ELK4) | binding signal (ETV2) | binding signal (EHF) | binding signal (ELF3) | binding signal (ETV1)
GCCCAT | 1.06 fold enrichment (6-mer frequency, TF over GST control) | 1.05 fold enrichment (6-mer frequency, TF over GST control) | 1.17 fold enrichment (6-mer frequency, TF over GST control) | 1.04 fold enrichment (6-mer frequency, TF over GST control) | 1.06 fold enrichment (6-mer frequency, TF over GST control) | 1.03 fold enrichment (6-mer frequency, TF over GST control) | 1.04 fold enrichment (6-mer frequency, TF over GST control) | 1.04 fold enrichment (6-mer frequency, TF over GST control) | 1.09 fold enrichment (6-mer frequency, TF over GST control) | 1.03 fold enrichment (6-mer frequency, TF over GST control) | 1.12 fold enrichment (6-mer frequency, TF over GST control) | 1.07 fold enrichment (6-mer frequency, TF over GST control) | 1.23 fold enrichment (6-mer frequency, TF over GST control) | 1.01 fold enrichment (6-mer frequency, TF over GST control) |  |  | 
CGCTGC | 1.12 fold enrichment (6-mer frequency, TF over GST control) | 1.04 fold enrichment (6-mer frequency, TF over GST control) | 1.25 fold enrichment (6-mer frequency, TF over GST control) | 1.22 fold enrichment (6-mer frequency, TF over GST control) | 1.14 fold enrichment (6-mer frequency, TF over GST control) | 1.07 fold enrichment (6-mer frequency, TF over GST control) | 1.22 fold enrichment (6-mer frequency, TF over GST control) | 1.16 fold enrichment (6-mer frequency, TF over GST control) | 1.14 fold enrichment (6-mer frequency, TF over GST control) | 1.18 fold enrichment (6-mer frequency, TF over GST control) | 1.21 fold enrichment (6-mer frequency, TF over GST control) | 1.1 fold enrichment (6-mer frequency, TF over GST control) | 1.2 fold enrichment (6-mer frequency, TF over GST control) |  | 1.28 fold enrichment (6-mer frequency, TF over GST control) | 1.03 fold enrichment (6-mer frequency, TF over GST control) | 1.21 fold enrichment (6-mer frequency, TF over GST control)
